Screens: PubChem, National Center for Advancing Translational Sciences (NCATS)
Compounds with a hit are over-represented: about 2.5% of the library has one in this group of screens.
Anesthetic bind: candidate novel general anesthetic via apoferritin binding; apoferritin/1-aminoanthracene competitive binding, fluorescence; Potency, µM (highest dose often 77.5 µM), for inactives: at the top dose activity change, negative = displacement, usual class: inhibitors; 0.074% of 350,000 active; AID 485281; active = well fitted inhibition curve with a large enough effect; inconclusive = small, poorly fitted or top-dose-only effect; inactive = no such curve, though single readings can be large or run the other way; note: potency is the fitted concentration of half-maximal effect; % is set by controls: 0 for no effect and ±100 for the full control effect; nearly all actives have a fitted effect of over 20% in size
Target sequence (P02791 2-175 limits assumed): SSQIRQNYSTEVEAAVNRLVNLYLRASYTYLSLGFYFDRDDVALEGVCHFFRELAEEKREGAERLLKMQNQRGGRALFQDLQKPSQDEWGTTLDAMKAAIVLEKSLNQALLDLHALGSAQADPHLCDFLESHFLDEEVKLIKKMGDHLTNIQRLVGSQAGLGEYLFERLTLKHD
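10 uM apoferritin + 50% sat. 1-AMA, PBS; cpd 10 min RT; Ex380/Em535 endpoint; normalized to free probe vs complex; 4-param Hill fit; propofol titration as pos. ctrl.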
D2 ag-1: D2 dopamine receptor (human) agonism. AID 485358. HEK293 T-REx D2 cells, calcium flux agonist mode. activation, % at 2 µM. P14416. 0.53% of 340,000 active;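 active = activation over 3 SD above normal in the single-dose calcium agonist read, cut at about 30% in these data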; note: 0% is about no effect
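Tetracycline-induced HEK293 T-REx cells with force-coupled D2 receptor, plated overnight at 30 C, loaded with no-wash calcium dye. After a 10 s baseline, compound was pin-added and calcium flux read kinetically for 180 s; calcium rises flagged agonists.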
D2 PAM-1: positively modulates the human D2 dopamine receptor allosterically; P14416; HEK293 T-REx D2, calcium flux, EC20 dopamine potentiation; potentiation, % at 10 µM; 0.34% of 340,000 active;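 active = potentiation over 3 SD above the plate norm, cut at about 30% in these data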; note: 0% is about no effect
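Primary screen. Calcium kinetics in induced HEK293 T-REx D2 cells: compound pre-addition 180 s, EC20 dopamine, 180 s more.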
D2 antagonist: antagonizes the human D2 dopamine receptor; HEK293 TREx D2 cells, calcium flux, dopamine EC80; inhibition, % at 10 µM; 2% of 340,000 active; AID 485344; in the data active = inhibition above about 30%; inactive = below that, where a call was filed; note: 0% is about no effect
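Tetracycline-induced HEK293 TREx cells expressing D2 receptor forced-coupled to calcium signalling, loaded with no-wash calcium dye. Compounds added and calcium flux read 180 s, then dopamine added at EC80 and read a further 180 s.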
D2 PAM-2: potentiates the human D2 dopamine receptor allosterically; 0.23% of 360,000 active; potentiation, % (concentration not given with the values); P14416; DiscoveRx D2 beta-arrestin cells, luminescence, 90 min; 100% = 57 uM dopamine signal; in the data active = potentiation above about 50%; inconclusive = mostly about 30% to 49%
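D2 cells co-treated with compound plus 50 nM dopamine (EC20) for 90 min at 37 deg C to detect potentiation. Beta-arrestin recruitment was read as enzyme-fragment luminescence after 1 h at ambient temperature. Full response was set by 57 uM dopamine.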
D2 ag-2: activates the human D2 dopamine receptor. P14416. DiscoveRx PathHunter D2 beta-arrestin, luminescence, 90 min; 100% = 57 uM dopamine signal. activation, % (no concentration beside the values). 0.084% of 360,000 active; in the data active = activation above about 40%; inconclusive = between about 15% and that limit
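Agonist mode: compounds alone added to overnight-plated D2 PathHunter cells for 90 min at 37 C, with 57 uM final dopamine (EC100) defining full response. Beta-arrestin recruitment detected by chemiluminescent reagent, read after 1 h at ambient temperature.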
Active calls of the source: *; ? = inconclusive; · = not tested or not shown; [ ] = another dose, or the depositor's remark.

SMILES	Anesthetic bind	D2 ag-1	D2 PAM-1	D2 antagonist	D2 PAM-2	D2 ag-2
CC(=O)C(C)Oc1ncn(-c2ccccc2)n1 (configuration not stated)	-15%	0	11	33*	-17	1
CNCCC=C1c2ccccc2CCc2ccccc21	-8%	2	-27	42*	-35	-6
O=C(Nc1ccc2c(c1)OCO2)C1CCN(S(=O)(=O)c2cccs2)CC1	-17%	-1	-5	7	0	3
Cn1cc(CC(=O)NC2CCCCC2)c2ccccc21	-18%	0	0	3	3	3
Cc1cc(C)cc(NC(=O)Nc2cc(S(=O)(=O)N(C)C)ccc2C)c1	-17%	1	-18	1	-19	-2
c1ccc(CNc2nc3ccccc3n3cnnc23)cc1	-10%	0	41*	-3	-3	-2
O=C(Nc1cccc(F)c1)c1ccccc1	-4%	0	-1	-11	-8	-2
CC(=O)N1C(C)(C)CC(=NOC(=O)c2ccccc2)CC1(C)C	-5%	0	0	-5	-1	10
Cc1cc(C)c(S(=O)(=O)Nn2cnnc2)c(C)c1	-4%	1	9	32*	-4	-1
COc1cccc(C(=O)O/N=C(\N)c2ccc([N+](=O)[O-])cc2)c1	-10%	0	1	-7	136*	?
Cc1cccc(NC(=O)NC(C)C(c2cccs2)N2CCOCC2)c1 (configuration not stated)	-2%	1	11	30*	-10	-6
COc1ccc(-c2nn(-c3ccc(F)cc3)c3c2cnc2cc4c(cc23)OCO4)cc1	41%	·	6	·	·	·
CC1CCCCC12NC(=O)N(CC(=O)NCCc1ccc(S(N)(=O)=O)cc1)C2=O (configuration not stated)	·	0	2	-11	-2	0
COc1cccc(C(C)(O)c2nc(-c3cc4ccccc4o3)cs2)c1 (configuration not stated)	·	·	·	·	-11	6
COC(=O)c1ccc(/C=N/OCC(=O)NC2CCCC(C)C2C)cc1 (configuration not stated)	11µM*	0	-2	-1	-17	-4
COc1ccc(OC)c(CCNC(=O)CN2C(=O)CC(C)(C)S(=O)(=O)c3ccccc32)c1	0%	0	34*	-1	-3	1
COc1ccc(S(=O)(=O)N2CCCCC2)cc1NC(=S)Nc1cccc(Cl)c1C	-18%	-1	2	-12	-3	-3
O=C(COc1ccc2ccc(=O)oc2c1)Nc1c(Cl)cccc1C(F)(F)F	-7%	0	-4	-9	13	-4
CCOc1ccc(-c2nnc3n2N=C(c2ccc(OC)cc2)CS3)cc1	?	1	9	19	-2	1
O=S(=O)(/C=C/c1ccccc1)Nc1ccc2c(c1)OCO2	-23%	0	16	34*	1	-1
CN(CC(=O)Nc1cccc(C#N)c1)Cc1ccc(Cl)cc1	-23%	0	-11	68*	-31	3
O=C(Cc1ccc(Br)cc1)NNC(=O)Nc1ccc(Cl)cc1	-5%	0	-4	9	-7	-1
CCC1=C(OC(=O)N(CC)CC)N2C(=O)OC(=NCCOC)[C@]2(Cc2ccccc2)[C@H]2C1=CC[C@H]1C(=O)NC(=O)[C@H]12	1%	1	-1	52*	-9	1
COc1ccc(CC(=O)Nc2cccc(C(C)=O)c2)cc1S(=O)(=O)N1CCOCC1	·	0	-6	-13	-7	-3
O=C(Nc1ccc(F)cc1)N1CCn2c(nc3ccccc32)C1	0%	1	3	33*	-8	-1
CON(C)c1nc(Oc2ccc(=O)[nH]n2)nc(N(C)C)n1	8%	0	45*	-9	-3	-1
